# Data as given in PubChem BioAssay (NCATS).
# Where “and” joins values, the source holds several entries; their conditions need not be identical. Equal values may be shown once. Inconclusive results are not listed. Entries that show only a call come without a potency. Calls of active or inactive are those of the source. Unless noted, calls follow the shape of the full dose curve.
# Tests used:
# [1] = Cytotoxicity counterscreen for inhibitors of SARS-CoV-2 cell entry (AID 1645845); also: nearly all actives have a fitted effect of over 50% in size
# Outline: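 HEK293-ACE2 cells (Expi293F stably expressing human ACE2) seeded overnight, then compound for 1 h plus 48 h at 37C. Viability as ATP content by luminescence; normalized to wells with cells and media-only wells.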
# [2] = Confirmatory qHTS to identify inhibitors of SARS-CoV-2 cell entry (AID 1645844); also: nearly all actives have a fitted effect of over 45% in size; also: potency is read from the fitted curve at half-maximal effect
# Outline: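 HEK293-ACE2 cells were pretreated 1 h with compound, then infected with MLV-based pseudoparticles bearing C-terminally truncated Wuhan-Hu-1 spike for 48 h at 37C; luciferase luminescence normalized to spike PP and bald PP wells.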
# [3] = molecular target: Cytochrome P450 2C9 (Homo sapiens) (UniProt P11712); assay: Cytochrome P450 family 2 subfamily C member 9 (CYP2C9) small molecule antagonists: luciferase biochemical (cell-free) qHTS assay (AID 1645842; active = well fitted curve in the direction sought with a large enough effect in the repeat runs; an effect the other way counts as inactive or inconclusive; also: nearly all actives have a fitted effect of over 55% in size; also: potency is read from the fitted curve at half-maximal effect)
# Sequence of Cytochrome P450 2C9 (Homo sapiens) (P11712 whole entry, looked up): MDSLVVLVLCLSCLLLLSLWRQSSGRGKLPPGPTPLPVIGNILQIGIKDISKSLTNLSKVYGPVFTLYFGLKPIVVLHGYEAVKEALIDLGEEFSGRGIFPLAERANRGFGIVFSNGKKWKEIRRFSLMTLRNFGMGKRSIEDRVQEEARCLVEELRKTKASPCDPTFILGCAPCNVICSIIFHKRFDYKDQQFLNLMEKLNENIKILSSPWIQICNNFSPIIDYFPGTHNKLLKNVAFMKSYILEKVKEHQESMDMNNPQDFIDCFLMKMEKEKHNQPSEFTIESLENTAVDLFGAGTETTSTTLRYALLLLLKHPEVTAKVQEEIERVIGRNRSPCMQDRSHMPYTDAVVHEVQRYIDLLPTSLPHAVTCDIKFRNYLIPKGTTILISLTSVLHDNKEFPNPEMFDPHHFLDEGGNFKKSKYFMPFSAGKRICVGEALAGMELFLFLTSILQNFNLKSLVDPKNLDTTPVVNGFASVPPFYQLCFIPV
# Outline: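 Luminescence, after 20 min with luciferin detection reagent, reflected CYP2C9 turnover during a 1 h NADPH-driven reaction at 37C. Enzyme-substrate mix contained 0.4% bovine serum albumin and was preincubated with compound 10 min at room temperature.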
# [4] = A High-Content qHTS Against Drug Library for the Identification of Small Molecules that Inhibit DYT1 Early Onset Primary Dystonia-Associated Cell Pathology (AID 1645839)
# Outline: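 Flp-In T-REx 293 cells with tetracycline-inducible EGFP-delE hTOR1A (WT EGFP-hTOR1A as reference), 800 cells/well; compound added with tetracycline, 48 h at 37 C. Fixed, permeabilized cells imaged; %pathology (punctate TorsinA) primary, cell count counterscreen.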
# [5] = Primary qHTS to identify inhibitors of SARS-CoV-2 cell entry (AID 1645846); conditions: activity change, negative = inhibition: at 57.1 µM (top of the series) unless noted; also: nearly all actives have a fitted effect of over 45% in size
# Outline: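 Luminescence readout (Bright-Glo luciferase) 48 h after pseudoparticle addition. HEK293-ACE2 cells, 1500/well; compound pre-incubation 1 h; Normalized to spike PP and bald PP.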
# [6] = molecular target: Cytochrome P450 2D6 (Homo sapiens) (UniProt P10635); assay: Cytochrome P450 family 2 subfamily D member 6 (CYP2D6) small molecule antagonists: luciferase biochemical (cell-free) qHTS assay (AID 1645840; active = well fitted curve in the direction sought with a large enough effect in the repeat runs; an effect the other way counts as inactive or inconclusive; also: nearly all actives have a fitted effect of over 55% in size; also: potency is read from the fitted curve at half-maximal effect)
# Sequence of Cytochrome P450 2D6 (Homo sapiens) (P10635 whole entry, looked up): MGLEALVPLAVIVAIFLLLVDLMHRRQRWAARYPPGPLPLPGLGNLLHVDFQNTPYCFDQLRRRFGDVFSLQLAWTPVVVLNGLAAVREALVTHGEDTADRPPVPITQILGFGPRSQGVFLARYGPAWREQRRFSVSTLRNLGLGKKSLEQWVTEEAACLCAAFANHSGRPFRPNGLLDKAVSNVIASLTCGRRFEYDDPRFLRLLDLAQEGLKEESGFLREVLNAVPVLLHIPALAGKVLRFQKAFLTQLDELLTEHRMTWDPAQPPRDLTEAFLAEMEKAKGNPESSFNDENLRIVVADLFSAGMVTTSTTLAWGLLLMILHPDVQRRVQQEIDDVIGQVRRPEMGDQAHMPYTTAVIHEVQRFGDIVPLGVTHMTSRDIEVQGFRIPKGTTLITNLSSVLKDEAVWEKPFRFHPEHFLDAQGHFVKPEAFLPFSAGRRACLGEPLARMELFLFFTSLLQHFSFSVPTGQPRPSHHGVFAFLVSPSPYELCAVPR
# Outline: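 P450-Glo luminescent screen: recombinant CYP2D6 enzyme–proluciferin substrate mix preincubated with compound 10 min at room temperature, then NADPH regeneration added for 1 h at room temperature. Detection reagent added for 20 min; luciferin light read as relative luminescence units.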
structure (smiles),measurement,setting,value
NCCCNCCSP(=O)(O)O,"activity change, negative = cytotoxicity",[1],-16.9% [at 11.3 µM] (inactive)
CCCCCCNC(=O)n1cc(F)c(=O)[nH]c1=O,Potency,[2],8.57 µM (active)
same,Potency,[1],inactive
CC(C)(C)C(=O)Oc1ccc(S(=O)(=O)Nc2ccccc2C(=O)NCC(=O)O)cc1,Potency,[1],inactive
CC(=O)NCc1c(I)c(NC(C)=O)c(I)c(C(=O)O)c1I,Potency,[1],inactive
C[C@]12CCC(=O)C=C1CC[C@H]1[C@@H]3CC[C@](O)(C(=O)CO)[C@@]3(C)C[C@H](O)[C@@]12F,Potency,[1],inactive
CC(C)[C@H]1C(=O)N2CCC[C@H]2[C@]2(O)O[C@](NC(=O)[C@@H]3C[C@@H]4c5cccc6[nH]cc(c56)C[C@H]4N(C)C3)(C(C)C)C(=O)N12,Potency,[1],inactive
CCCN(CCC)C(=O)Cc1c(-c2ccc(Cl)cc2)nc2ccc(Cl)cn12,Potency,[3],12.3 µM (active)
CC(C)(C)c1ccc(O)cc1,outcome,[4],inactive
same,"activity change, negative = inhibition",[5],-17.1%
Oc1ccc(Cl)c2cccnc12,Potency,[2],2.71 µM (active)
CCOc1ccc2nc3cc(N)ccc3c(N)c2c1,Potency,[2],24.1 µM (active)
CCN(CC)C(C)CN1c2ccccc2Sc2ccccc21 (centres undefined),Potency,[2],0.0383 µM (active)
same,Potency,[1],inactive
CN1[C@@H]2CC[C@H]1CC(OC(c1ccccc1)c1ccccc1)C2 (some centres undefined),Potency,[2],6.81 µM (active)
same,Potency,[1],inactive
CC(C)OC(=O)OCOP(=O)(CO[C@H](C)Cn1cnc2c(N)ncnc21)OCOC(=O)OC(C)C,Potency,[2],0.0152 µM (active)
same,Potency,[1],inactive
Cc1cc(NS(=O)(=O)c2ccc(N)cc2)nc(C)n1,Potency,[2],inactive
same,Potency,[1],inactive
COc1cccc2c1C(=O)c1c(O)c3c(c(O)c1C2=O)C[C@@](O)(C(=O)CO)C[C@@H]3O[C@H]1C[C@H](N)[C@@H](O)[C@H](C)O1,Potency,[2],0.0961 µM (active)
same,Potency,[1],inactive
same,"activity change, negative = inhibition",[5],-93.2% and -92.9%
CC(C)=CCC/C(C)=C/CC/C(C)=C/CCC(=O)OC/C=C(\C)CCC=C(C)C,Potency,[2],9.61 µM (active)
same,Potency,[1],inactive
CN(C)CCc1c[nH]c2ccc(Cn3cncn3)cc12,Potency,[1],inactive
CC(=O)OCC(=O)[C@H]1CC[C@H]2[C@@H]3CCC4=CC(=O)CC[C@]4(C)[C@H]3CC[C@]12C,Potency,[1],inactive
CCOc1cc(OCC)c(C(=O)CCC(=O)O)cc1OCC,Potency,[1],inactive
Cc1ccc(Nc2nccc(N(C)c3ccc4c(C)n(C)nc4c3)n2)cc1S(N)(=O)=O,Potency,[2],21.5 µM (active)
CCOP(=S)(OCC)Oc1ccc2c(C)c(Cl)c(=O)oc2c1,Potency,[6],15.5 µM (active)
same,Potency,[3],6.92 µM (active)
same,Potency,[1],inactive
same,"activity change, negative = inhibition",[5],69.2%
CNCCC=C1c2ccccc2CCc2ccccc21,Potency,[2],21.5 µM (active)
same,Potency,[1],inactive
CCc1oc2ccccc2c1C(=O)c1cc(I)c(O)c(I)c1,Potency,[1],inactive
CCCCCCCCCCCCCCCCCC(=O)O,Potency,[6],inactive
same,Potency,[3],inactive
same,Potency,[1],inactive
same,"activity change, negative = inhibition",[5],-6.11%
O=c1oc2ccccc2c(O)c1Cc1c(O)c2ccccc2oc1=O,outcome,[4],inactive
same,Potency,[1],inactive
same,Potency,[5],inactive
CCCCCC=CCC=CCCCCCCCC(=O)OCC,Potency,[1],inactive
CC(=O)Oc1cccc(O)c1,Potency,[1],inactive
Nc1nc2[nH]cc(CCc3ccc(C(=O)N[C@@H](CCC(=O)O)C(=O)O)cc3)c2c(=O)[nH]1,Potency,[2],1.92 µM (active)
same,Potency,[1],inactive
Cc1cc2c(cc1CC(=O)c1sccc1S(=O)(=O)Nc1onc(C)c1Cl)OCO2,Potency,[2],inactive
same,Potency,[1],inactive
same,Potency,[5],inactive
same,"activity change, negative = inhibition",[5],-56.4%
Cc1c(C)c2c(c(C)c1O)CCC(C)(COc1ccc(CC3SC(=O)NC3=O)cc1)O2 (centres undefined),Potency,[2],34.1 µM (active)
same,Potency,[1],inactive
O=C1CN(/N=C/c2ccc([N+](=O)[O-])o2)C(=O)N1,Potency,[2],21.5 µM (active)
Clc1ccc(C(c2ccc(Cl)cc2)C(Cl)(Cl)Cl)cc1,Potency,[6],inactive
same,Potency,[3],2.19 µM (active)
same,Potency,[1],inactive
same,"activity change, negative = inhibition",[5],2.18%
Cc1nc2ccc(CN(C)c3ccc(C(=O)N[C@@H](CCC(=O)O)C(=O)O)s3)cc2c(=O)[nH]1,Potency,[2],0.0271 µM (active)
same,Potency,[1],inactive
Cc1c(NC(=O)c2cccnc2)c(=O)n(-c2ccccc2)n1C,Potency,[1],inactive
same,Potency,[5],inactive
c1ccc2c(CC3=NCCN3)cccc2c1,Potency,[1],inactive
same,"activity change, negative = inhibition",[5],0.334%
COc1ccc(-c2ccc3cc(C(=O)O)ccc3c2)cc1C12CC3CC(CC(C3)C1)C2,Potency,[1],inactive
same,"activity change, negative = inhibition",[5],-13.5% and -15.7%
COCCOC(=O)C1=C(C)NC(C)=C(C(=O)OC(C)C)C1c1cccc([N+](=O)[O-])c1 (centres undefined),Potency,[1],inactive
same,"activity change, negative = inhibition",[5],-23.8%
O=c1c(-c2ccc(O)cc2)coc2cc(O)cc(O)c12,Potency,[1],inactive
same,"activity change, negative = inhibition",[5],-23.9% [at 114 µM]
O=C1[C@@H]2[C@H]3CC[C@H](C3)[C@@H]2C(=O)N1CCCCN1CCN(c2ncccn2)CC1,Potency,[1],inactive
same,"activity change, negative = inhibition",[5],-0.993%
C[C@H]1O[C@@H](n2cc(F)c(=O)[nH]c2=O)[C@H](O)[C@@H]1O,Potency,[1],inactive
same,"activity change, negative = inhibition",[5],-10.7% and -12.7%
